# Some of the results follow. The source made the active and inactive calls.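 How the source made its calls: active means fluorescence ratio falls more than 5 SD below the full-stimulation control mean, in both duplicate runs; inactive means the rest.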
# Target: Short transient receptor potential channel 6 (Mus musculus) (UniProt Q61143)
# Assay: blockers of TRPC6 cation channel activity – HEK293 cells, membrane potential dye, duplicate, confirmation (AID 488960);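 on inhibition: integrated fluorescence ratio of peak minus minimum over baseline after agonist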
# Settings: ACh-evoked depolarization, at 10 µM; hits give high values
# Short transient receptor potential channel 6 (Mus musculus), sequence (Q61143 whole entry, looked up): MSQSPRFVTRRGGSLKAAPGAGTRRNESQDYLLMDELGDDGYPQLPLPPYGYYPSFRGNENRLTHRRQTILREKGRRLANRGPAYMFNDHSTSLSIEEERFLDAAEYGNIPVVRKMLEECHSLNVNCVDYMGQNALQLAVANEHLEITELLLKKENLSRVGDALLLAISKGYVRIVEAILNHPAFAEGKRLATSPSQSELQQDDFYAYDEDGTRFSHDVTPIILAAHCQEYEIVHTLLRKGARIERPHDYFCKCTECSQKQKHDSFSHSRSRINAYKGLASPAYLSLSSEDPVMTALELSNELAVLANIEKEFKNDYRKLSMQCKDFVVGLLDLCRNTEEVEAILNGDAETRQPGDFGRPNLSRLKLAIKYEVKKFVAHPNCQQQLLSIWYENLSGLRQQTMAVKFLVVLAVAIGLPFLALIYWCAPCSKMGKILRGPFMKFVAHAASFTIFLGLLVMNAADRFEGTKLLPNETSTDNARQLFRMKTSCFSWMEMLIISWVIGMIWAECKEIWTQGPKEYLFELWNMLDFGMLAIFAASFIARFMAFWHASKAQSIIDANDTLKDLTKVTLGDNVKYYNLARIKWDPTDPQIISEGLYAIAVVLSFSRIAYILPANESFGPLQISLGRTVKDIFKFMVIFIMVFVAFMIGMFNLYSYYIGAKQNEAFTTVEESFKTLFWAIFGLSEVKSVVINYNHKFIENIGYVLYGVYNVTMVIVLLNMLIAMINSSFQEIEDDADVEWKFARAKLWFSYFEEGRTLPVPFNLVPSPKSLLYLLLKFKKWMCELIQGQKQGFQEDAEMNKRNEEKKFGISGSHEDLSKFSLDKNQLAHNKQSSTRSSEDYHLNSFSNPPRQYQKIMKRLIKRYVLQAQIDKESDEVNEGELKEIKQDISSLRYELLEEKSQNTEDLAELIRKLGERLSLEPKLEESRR
Structure (SMILES),outcome,inhibition
OCCC1CN(Cc2ccc3nsnc3c2)CCN1C1CCCCC1 (stereo not given),inactive,
Cc1cccc(-[n+]2c(-c3cccc(Br)c3)[nH]c3nc4ccccc4nc32)c1,inactive,
N=c1c2c3c(sc2ncn1CCCN1CCOCC1)CCCCC3,inactive,
O=C1CN(C(=O)c2ccccc2F)C(c2ccc(F)cc2)c2cc(F)ccc2N1 (stereo not given),inactive,
Nc1ccc(C(=O)N2CCN(S(=O)(=O)c3ccc(Cl)cc3)CC2)cc1[N+](=O)[O-],,72.5% (active)
COC(=O)c1c(NC(=O)c2ccc(S(=O)(=O)N3CCOCC3)cc2)sc2c1CCN(C(C)C)C2,inactive,
CCOc1nc(NCCN2CCOCC2)nc(Nc2ccc(C)cc2)n1,inactive,
Cc1cccc(NC(=S)NCCN(C2CCCCC2)C2CCCC2)c1,,44.5% (active)
COc1ccc(Cl)cc1NC(=O)CCS(=O)(=O)c1cc2c(cc1C)NC(=O)CO2,inactive,
CCN1CCN(c2ccc([N+](=O)[O-])cc2C(=O)c2ccc(Cl)cc2)CC1,inactive,
N=c1c2c3c(sc2nc2n1CCCCC2)CCCC3,,61% (active)
Cc1nc(C(=O)NCc2ccccc2)sc1C1(C)CC(c2cccnc2)=NO1 (stereo not given),,114% (active)
CC(C)c1ccc(NC(=O)Cn2ncc3ccccc32)cc1,inactive,
Cc1nc(N=C(N)N)nc2c(C)cccc12,,67.5% (active)
CCCCN(CCCC)CC(O)Cn1c2ccccc2c(=O)c2ccccc21 (stereo not given),,69% (active)
Nc1c(C(=O)c2cccs2)sc2nsc(SCCN3CCCCC3)c12,inactive,
Clc1ccc(-n2nnnc2-c2cnc(-c3ccccn3)nc2-c2cccs2)cc1,inactive,
CCc1ccc(-c2cc(C(=O)NN3CCN(C)CC3)c3ccccc3n2)cc1,inactive,
C/C(=N\Nc1nc2ccccc2[nH]1)c1cccs1,,76% (active)
COc1ccc(-c2nnc(NC(=O)CS(=O)(=O)c3ccc(Cl)cc3)o2)c(OC)c1,inactive,

Structure (SMILES),outcome,inhibition
CCCN(CCc1ccccc1)C1CCc2c(O)cccc2C1 (stereo not given),inactive,
CCN1CCN(c2nc(Nc3cc(OC)ccc3OC)nc(Nc3cc(OC)ccc3OC)n2)CC1,inactive,
COc1ccc(Br)cc1/C=N/n1c(C)nnc1C,inactive,
CN1CCN(C(=O)N2c3ccccc3CCc3ccccc32)CC1,inactive,
CC(C)C(c1nnnn1CCc1ccccc1)N1CCN(C(=O)c2ccco2)CC1 (stereo not given),,70% (active)
O=C(c1ccc(-n2cnnn2)cc1)N1CCN(C(c2ccccc2)c2ccccc2)CC1,,44.5% (active)
COC(=O)c1ccccc1NC(=O)C1CCN(S(=O)(=O)c2cc(OC)ccc2OC)CC1,inactive,
CCOc1ccc(/C(O)=C2/C(=O)C(=O)N(Cc3cccnc3)C2c2ccc(N(C)C)cc2)c(C)c1 (stereo not given),inactive,
CSCCC(NC(=O)c1ccc(=O)n(C)n1)c1nc2ccccc2[nH]1 (stereo not given),inactive,
COc1cc(CNCCN(C)C)ccc1OCc1c(F)cccc1Cl,inactive,
CCCc1cc(=O)oc2c(C)c(O)c(CN3CCCCC3)cc12,,54.5% (active)
CN1CCN(c2ccc([N+](=O)[O-])c(Sc3nc4ccccc4[nH]3)c2)CC1,,52.5% (active)
N=c1n(CCc2ccccc2)c2ccccc2n1Cc1ccccc1F,,66.5% (active)
CN(C)c1ccc(/C=C2\NC(=S)N(Cc3ccccc3)C2=O)cc1,inactive,
Cc1c(CCOC(=O)CC23CC4CC(CC(C)(C4)C2)C3)sc[n+]1Cc1ccc([N+](=O)[O-])cc1,inactive,
CCCCc1nc(NCCN)c(C#N)c2c1CSC(C)(C)C2,inactive,
CCOC(=O)c1sc2nc(CSCC(=O)OCc3ccc(C(=O)OC)o3)[nH]c(=O)c2c1C,,90% (active)
O=[N+]([O-])c1ccccc1Nc1ccc(O)cc1,inactive,
CC(=O)c1cc(NC(=O)c2ccccc2)c(=O)oc1/C=C/N(C)C,inactive,
CCC(C)NCCOCCOc1ccc(Br)cc1C (stereo not given),inactive,
